For three molecules, outcome and AC50 results are on record in PubChem BioAssay (EPA / NIEHS).

Read-out in assay [1]: CFLAR gene, CFLAR (gene 8837)
Briefly: LTEA_HepaRG_CFLAR: Life Technologies and Expression Analysis (LTEA) Assay for CFLAR gene using HepaRG (AID 2283455). As to conditions: mRNA level, 48 h; actives raise or lower the signal. The gist of the method:
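HepaRG cells were plated for 48 h, switched to serum-free induction medium, then exposed in duplicate for 48 h to 8 concentrations (top 100 uM, half-log steps, 0.5% DMSO). CFLAR mRNA was measured by qRT-PCR, normalized to ACTB, GAPDH and POLR2A.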

Read-out in assay [2]: Forkhead box O1 (FOXO1), FOXO1 (gene 2308)
Briefly: LTEA_HepaRG_FOXO1: Life Technologies and Expression Analysis (LTEA) Assay for Forkhead box O1 (FOXO1) using HepaRG (AID 2283456). As to conditions: mRNA level, 48 h; actives raise or lower the signal. Put shortly: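 Differentiated human HepaRG cells in serum-free induction medium were exposed in duplicate for 48 h to eight half-log concentrations (top 100 uM, 0.5% DMSO). FOXO1 mRNA was measured by TaqMan qRT-PCR, normalised to ACTB, GAPDH and POLR2A, and fitted bidirectionally against DMSO.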

Read-out in assay [3]: growth arrest and DNA damage 45 (GADD45A), GADD45A (gene 1647)
Briefly: LTEA_HepaRG_GADD45A: Life Technologies and Expression Analysis (LTEA) Assay for growth arrest and DNA damage 45 (GADD45A) using HepaRG (AID 2283458). As to conditions: mRNA level, 48 h; actives raise or lower the signal. Put shortly:
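Differentiated HepaRG cells exposed 48 h in serum-free induction medium to 8 concentrations, top 100 uM in half-log steps, 0.5% DMSO. GADD45A mRNA quantified by qRT-PCR, normalized to ACTB, GAPDH and POLR2A; bidirectional fit versus DMSO.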

Read-out in assay [4]: ABC Transporter (ABCB1), ABCB1 (gene 5243)
Briefly: LTEA_HepaRG_ABCB1: Life Technologies and Expression Analysis (LTEA) Assay for ABC Transporter (ABCB1) using HepaRG (AID 2283460). As to conditions: mRNA level, 48 h; actives raise or lower the signal. The gist of the method:
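Differentiated human HepaRG cells, plated 48 h then switched to serum-free induction medium, were exposed in duplicate to eight half-log concentrations up to 100 uM in 0.5% DMSO for 48 h. ABCB1 mRNA was measured by TaqMan qRT-PCR, normalized to ACTB/GAPDH/POLR2A.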

Read-out in assay [5]: growth arrest and DNA damage 45 (GADD45B), GADD45B (gene 4616)
Briefly: LTEA_HepaRG_GADD45B: Life Technologies and Expression Analysis (LTEA) Assay for growth arrest and DNA damage 45 (GADD45B) using HepaRG (AID 2283461). As to conditions: mRNA level, 48 h; actives raise or lower the signal. Put shortly: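 Human HepaRG monolayers receive chemicals for 48 h at eight half-log concentrations, highest 100 uM, in 0.5% DMSO. Expression is measured by TaqMan qRT-PCR and normalized to ACTB, GAPDH and POLR2A.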

Read-out in assay [6]: ABC Transporter (ABCC3), ABCC3 (gene 8714)
Briefly: LTEA_HepaRG_ABCC3: Life Technologies and Expression Analysis (LTEA) Assay for ABC Transporter (ABCC3) using HepaRG (AID 2283462). As to conditions: mRNA level, 48 h; actives raise or lower the signal. Put shortly:
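Transcriptional change of ABCC3 in HepaRG after 48 h treatment, determined by qRT-PCR normalized to endogenous controls. Concentrations spanned eight half-log steps to 100 uM in 0.5% DMSO.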

Read-out in assay [7]: ABC Transporter (ABCB11), ABCB11 (gene 8647)
Briefly: LTEA_HepaRG_ABCB11: Life Technologies and Expression Analysis (LTEA) Assay for ABC Transporter (ABCB11) using HepaRG (AID 2283463). Particulars: mRNA level, 48 h; actives raise or lower the signal. The gist of the method:
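Differentiated human HepaRG cells were exposed for 48 h in serum-free induction medium to eight half-log concentrations up to 100 uM in 0.5% DMSO. ABCB11 mRNA was quantified by qRT-PCR, normalized to ACTB, GAPDH and POLR2A, and fitted bidirectionally versus DMSO.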

Read-out in assay [8]: ABC Transporter (ABCC2), ABCC2 (gene 1244)
Briefly: LTEA_HepaRG_ABCC2: Life Technologies and Expression Analysis (LTEA) Assay for ABC Transporter (ABCC2) using HepaRG (AID 2283464). As to conditions: mRNA level, 48 h; actives raise or lower the signal. The gist of the method:
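After plating and 48 h culture, HepaRG medium is replaced with serum-free induction medium and chemicals are added (8 concentrations, max 100 uM, 0.5% DMSO) for 48 h. Total RNA then undergoes qRT-PCR for ABCC2 with housekeeping normalization.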

Read-out in assay [9]: Broad substrate specificity ATP-binding cassette transporter ABCG2 (Homo sapiens) (UniProt Q9UNQ0)
Briefly: LTEA_HepaRG_ABCG2: Life Technologies and Expression Analysis (LTEA) Assay for ABC Transporter (ABCG2) using HepaRG (AID 2283465). As to conditions: mRNA level, 48 h; actives raise or lower the signal. Put shortly:
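Differentiated HepaRG cells in serum-free induction medium were exposed for 48 h, in duplicate, to eight half-log concentrations up to 100 uM in 0.5% DMSO. ABCG2 mRNA was measured by TaqMan qRT-PCR, normalized to ACTB, GAPDH and POLR2A, and fitted bidirectionally versus DMSO.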

Read-out in assay [10]: ATP-citrate lyase (ACLY), ACLY (gene 47)
Briefly: LTEA_HepaRG_ACLY: Life Technologies and Expression Analysis (LTEA) Assay for ATP-citrate lyase (ACLY) using HepaRG (AID 2283466). As to conditions: mRNA level, 48 h; actives raise or lower the signal. Put shortly:
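Differentiated human HepaRG cells in serum-free induction medium exposed 48 h, in duplicate, to eight half-log concentrations from 100 uM top in 0.5% DMSO; ACLY mRNA measured by qRT-PCR, normalized to ACTB, GAPDH, POLR2A, fitted bidirectionally versus DMSO.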

Read-out in assay [11]: Peroxisomal acyl-coenzyme A oxidase 1 (ACOX1) gene, ACOX1 (gene 51)
Briefly: LTEA_HepaRG_ACOX1: Life Technologies and Expression Analysis (LTEA) Assay for Peroxisomal acyl-coenzyme A oxidase 1 (ACOX1) gene using HepaRG (AID 2283467). As to conditions: mRNA level, 48 h; actives raise or lower the signal. Put shortly:
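Differentiated human HepaRG cells were exposed in duplicate for 48 h in serum-free induction medium to eight half-log concentrations up to 100 uM in 0.5% DMSO. ACOX1 mRNA was then quantified by TaqMan qRT-PCR, normalized to ACTB, GAPDH and POLR2A.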

Read-out in assay [12]: Alkaline Phosphatase, Placental (ALPP) gene, ALPP (gene 250)
Briefly: LTEA_HepaRG_ALPP: Life Technologies and Expression Analysis (LTEA) Assay for Alkaline Phosphatase, Placental (ALPP) gene using HepaRG (AID 2283468). As to conditions: mRNA level, 48 h; actives raise or lower the signal. Put shortly: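 Using human liver HepaRG cells, chemicals are tested in duplicate over 48 h at half-log concentrations topping at 100 uM; phenobarbital 1 mM serves as induction control. ALPP mRNA change by qRT-PCR, bidirectional fit against vehicle.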

Read-out in assay [13]: Bcl-2 (BAD) gene, BAD (gene 572)
Briefly: LTEA_HepaRG_BAD: Life Technologies and Expression Analysis (LTEA) Assay for Bcl-2 (BAD) gene using HepaRG (AID 2283469). Particulars: mRNA level, 48 h; actives raise or lower the signal. Put shortly:
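Differentiated human HepaRG cells in serum-free induction medium were exposed in duplicate for 48 h to eight concentrations (top 100 uM, half-log steps, 0.5% DMSO). BAD mRNA was quantified by qRT-PCR normalised to ACTB, GAPDH and POLR2A, with bidirectional fitting versus DMSO.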

Read-out in assay [14]: Bcl-2 (BAX) gene, BAX (gene 581)
Briefly: LTEA_HepaRG_BAX: Life Technologies and Expression Analysis (LTEA) Assay for Bcl-2 (BAX) gene using HepaRG (AID 2283470). Particulars: mRNA level, 48 h; actives raise or lower the signal. The gist of the method:
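Differentiated HepaRG cells exposed 48 h in serum-free induction medium, eight half-log concentrations from 100 uM, in duplicate, 0.5% DMSO vehicle. BAX mRNA by TaqMan qRT-PCR, normalised to ACTB, GAPDH and POLR2A.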

Read-out in assay [15]: adenosine kinase (ADK) gene, ADK (gene 132)
Briefly: LTEA_HepaRG_ADK: Life Technologies and Expression Analysis (LTEA) Assay for adenosine kinase (ADK) gene using HepaRG (AID 2283471). As to conditions: mRNA level, 48 h; actives raise or lower the signal. Put shortly: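 Following 48 h exposure of HepaRG cells in 0.5% DMSO (top concentration 100 uM, duplicate wells), ADK mRNA induction or suppression was measured by qRT-PCR, normalised to ACTB/GAPDH/POLR2A, and fitted bidirectionally relative to vehicle.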

Read-out in assay [16]: Alpha-fetoprotein (AFP) gene, AFP (gene 174)
Briefly: LTEA_HepaRG_AFP: Life Technologies and Expression Analysis (LTEA) Assay for Alpha-fetoprotein (AFP) gene using HepaRG (AID 2283472). Particulars: mRNA level, 48 h; actives raise or lower the signal. The gist of the method: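 Differentiated human HepaRG cells exposed 48 h in serum-free induction medium, 8-point half-log series from 100 uM in 0.5% DMSO, duplicate. AFP mRNA by qRT-PCR, normalized to ACTB, GAPDH, POLR2A; bidirectional fit vs DMSO.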

Read-out in another assay: BCL2L11 (gene 10018)
Briefly: LTEA_HepaRG_BCL2L11: Life Technologies and Expression Analysis (LTEA) Assay for Bcl-2 (BCL2L11) gene using HepaRG (AID 2283473). Particulars: mRNA level, 48 h; actives raise or lower the signal. The gist of the method:
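Human hepatic HepaRG cultures are treated 48 h with test chemicals (maximum 100 uM, 0.5% DMSO vehicle). Expression of BCL2L11 is measured by qRT-PCR against ACTB, GAPDH and POLR2A, with activity in either direction scored relative to vehicle.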

Read-out in assay [17]: Apolipoprotein A-V (APOA5) gene, APOA5 (gene 116519)
Briefly: LTEA_HepaRG_APOA5: Life Technologies and Expression Analysis (LTEA) Assay for Apolipoprotein A-V (APOA5) gene using HepaRG (AID 2283474). Particulars: mRNA level, 48 h; actives raise or lower the signal. The gist of the method:
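Concentration-response of APOA5 expression in HepaRG: eight half-log doses to 100 uM, 48 h, qRT-PCR normalized to ACTB/GAPDH/POLR2A, bidirectional fitting with 0.5% DMSO as baseline.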

Read-out in assay [18]: Forkhead box O3 (FOXO3), FOXO3 (gene 2309)
Briefly: LTEA_HepaRG_FOXO3: Life Technologies and Expression Analysis (LTEA) Assay for Forkhead box O3 (FOXO3) using HepaRG (AID 2283459). Particulars: mRNA level, 48 h; actives raise or lower the signal. Put shortly:
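Differentiated human HepaRG cells in serum-free induction medium were exposed in duplicate for 48 h to eight half-log concentrations up to 100 uM in 0.5% DMSO. FOXO3 mRNA was quantified by qRT-PCR, normalized to ACTB, GAPDH and POLR2A, with bidirectional fitting versus DMSO.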

Assay [19] is described as follows: CEETOX_H295R_TESTO: CeeTox H295R High-throughput Steroidogenesis Assay for Testosterone (TESTO) (AID 2283457). Particulars: actives raise or lower the signal. Put shortly: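 Steroidogenesis in H295R cells following OECD 456 with minor changes; 48 h exposure. Medium testosterone by HPLC-MS/MS, DMSO as baseline, with MTT viability run in parallel.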

Activity calls are given as the source filed them. Rule for the calls: active = hit-call score of the fitted dose curve at least 0.9, where 1 is the maximum; inactive = score below 0.9.

Broad substrate specificity ATP-binding cassette transporter ABCG2 (Homo sapiens), sequence (Q9UNQ0 whole entry, looked up): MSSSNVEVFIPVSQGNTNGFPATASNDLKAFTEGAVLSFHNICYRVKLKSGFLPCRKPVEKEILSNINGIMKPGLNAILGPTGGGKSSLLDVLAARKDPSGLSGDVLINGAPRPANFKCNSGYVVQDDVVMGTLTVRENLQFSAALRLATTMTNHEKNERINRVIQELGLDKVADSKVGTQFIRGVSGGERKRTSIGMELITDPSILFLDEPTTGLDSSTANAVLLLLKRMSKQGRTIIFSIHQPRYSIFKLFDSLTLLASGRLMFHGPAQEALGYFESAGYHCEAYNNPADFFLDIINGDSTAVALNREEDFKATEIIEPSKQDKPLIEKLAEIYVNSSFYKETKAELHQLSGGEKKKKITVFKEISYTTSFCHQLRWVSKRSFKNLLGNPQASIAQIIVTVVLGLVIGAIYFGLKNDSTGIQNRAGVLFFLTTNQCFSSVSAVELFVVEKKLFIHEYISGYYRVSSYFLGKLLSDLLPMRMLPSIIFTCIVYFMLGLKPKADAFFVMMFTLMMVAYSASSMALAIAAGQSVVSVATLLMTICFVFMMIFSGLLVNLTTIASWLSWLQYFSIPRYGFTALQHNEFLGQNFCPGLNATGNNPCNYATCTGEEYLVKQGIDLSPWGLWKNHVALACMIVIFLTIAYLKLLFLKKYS

In the case of `Clc1ccc(C(Cl)(Cl)Cl)cc1`, the call in assay [1], in assay [2], in assay [3], in assay [4], in [5] and in [6] was inactive. For the same molecule, the result in assay [7], in assay [8], in [9], in assay [10], in assay [11] and in [12] was inactive. In addition, the outcome (in assay [13]; in [14]; in [15]; in assay [16]; with BCL2L11 (gene 10018); in [17]) was inactive.

In the case of `Cc1cccc(C)c1N`, the molecule was classed as inactive in [1], in assay [2], in assay [3], in assay [18], in [4] and in assay [5]. Moreover, the call in assay [6], in assay [7], in assay [8], in [9], in assay [10] and in assay [11] was inactive. The molecule was called inactive (in assay [12]; in [13]; in assay [14]; in assay [15]; in the assay with BCL2L11 (gene 10018); in assay [17]).

For the molecule `O=C(NC(=O)c1c(F)cccc1F)Nc1cc(Cl)c(OC(F)(F)C(F)F)c(Cl)c1`, the result in [1], in assay [2], in [19], in [3], in [4] and in assay [5] was inactive. Further, the outcome in [6], in [8], in assay [9], in assay [10], in assay [11] and in assay [12] was inactive. The outcome (in assay [13]; in assay [14]; in the assay with BCL2L11 (gene 10018); in assay [17]) was inactive. The AC50 in assay [7] was 50 µM (active).

A word on the AC50: it is the midpoint of the concentration-response curve, whichever way the signal moves.
